Screening results: PubChem BioAssay, National Center for Advancing Translational Sciences (NCATS)
Sampled rows, rich in hits. Any-hit rate of the full collection: about 3.2%.
AMA1-RON2 inh: qHTS for Inhibitors of AMA1-RON; Towards Development of Antimalarial Drug Lead: Primary Screen; hit rate 0.2% among 360,000; Plasmodium falciparum AMA1 (3D7) - RON2 peptide interaction; AlphaScreen AMA1-biotinylated RON2 peptide binding; AID 720542, 2013; Potency, µM (series often up to 58.2 µM), inactives show at the top dose activity change, negative = inhibition, usual class: inhibitors;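 note: 0% = vehicle wells and -100% = peptide control; nearly all actives have a fitted effect of over 45% in size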
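AMA1 (3D7) with his tag at 25 nM final met compounds first, then biotinylated RON2 peptide at 25 nM; detection used donor plus acceptor beads, 10 µg/mL apiece, read by AlphaScreen after 30 min at room temperature.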
LmPK inhibitor: qHTS Assay for Inhibitors of Leishmania Mexicana Pyruvate Kinase (LmPK); Q27686; purified LmPK, Kinase-Glo ATP luminescence, 1 h; Potency, µM (series often up to 57.5 µM), without a hit: at the highest dose activity change, negative = inhibition, most hits filed as inhibitors; hit rate 0.37% among 290,000
Target sequence (Q27686 whole entry, looked up): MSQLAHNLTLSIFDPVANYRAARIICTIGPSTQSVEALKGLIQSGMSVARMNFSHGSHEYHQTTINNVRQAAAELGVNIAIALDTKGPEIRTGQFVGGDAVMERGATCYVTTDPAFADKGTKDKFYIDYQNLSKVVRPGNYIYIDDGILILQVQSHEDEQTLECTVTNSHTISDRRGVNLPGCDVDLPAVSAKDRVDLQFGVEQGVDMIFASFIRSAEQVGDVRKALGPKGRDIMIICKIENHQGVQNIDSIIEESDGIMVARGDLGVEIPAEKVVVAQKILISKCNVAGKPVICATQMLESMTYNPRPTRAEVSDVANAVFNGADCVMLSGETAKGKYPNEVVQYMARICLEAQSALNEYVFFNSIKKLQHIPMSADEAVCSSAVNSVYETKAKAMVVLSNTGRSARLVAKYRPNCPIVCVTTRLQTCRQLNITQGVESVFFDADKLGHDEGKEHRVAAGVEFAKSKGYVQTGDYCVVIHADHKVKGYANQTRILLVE
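Pyruvate kinase activity monitored as ATP production (luciferase luminescence). Conditions: 0.1 nM enzyme, 0.5 mM PEP, 0.1 mM ADP, 1 h, RT; normalized against uninhibited and no-enzyme wells.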
Sm TGR inh: qHTS Assay for the Inhibitors of Schistosoma Mansoni Peroxiredoxins; hit rate 3% among 360,000; purified TGR, DTNB reduction, TNB absorbance 405 nm; Potency, µM (doses to about 114 µM), without a hit: at the highest dose activity change, negative = inhibition, actives largely listed as inhibitors; note: nearly all actives have a fitted effect of over 60% in size
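Kinetic colorimetric format: TGR-catalysed, NADPH-driven DTNB reduction monitored via TNB absorbance. Enzyme dispensed at 20 nM; compound exposure 15 min at room temperature before reaction start.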
Tb PYK inh: qHTS of Trypanosoma Brucei Inhibitors; hit rate 0.12% among 410,000; AID 624173, 2012; pyruvate kinase (Trypanosoma brucei), Q57TT1; Potency, µM (highest dose often 76.8 µM), without a hit: at the highest dose activity, negative = inhibition, hits mostly inhibitors; TbPYK enzyme, Kinase-Glo Plus ATP luminescence, 45 min; note: nearly all actives have a fitted effect of over 50% in size
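In this concentration-response screen, enzyme-free wells defined baseline while DMSO plates tracked drift. Each reaction combined TbPYK, substrate, compound and 130 uM ADP for 45 min at room temperature. Kinase-Glo Plus luminescence gave the signal.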
RE007 growth inh: qHTS Assay for Inhibitors of the HIV-1 protein Vpr; S. pombe RE007 Vpr strain, BacTiter-Glo ATP luminescence, 24 h; Potency, µM (doses to about 92.2 µM), without a hit: at the top dose activity change, negative = less growth, actives largely listed as inhibitors; hit rate 0.21% among 360,000; AID 651644, 2012; active = well fitted falling curve with a large enough effect; inconclusive = small, poorly fitted or top-dose-only effect; inactive = no such curve, though single readings can be large or run the other way; note: nearly all actives have a fitted effect of over 50% in size
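Fission yeast RE007 carrying one integrated HIV-1 vpr copy, seeded at OD 0.01 in PMG+AL medium with 23 nL pinned compound. Grown 24 h at 30 degrees; viability read by BacTiter-Glo luminescence after 5 min.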
Starred values were filed as active, the others as inactive; ? = inconclusive; / = no result given; [ ] = another dose, or the depositor's remark. Unless noted, calls come from the whole dose curve; as a rule, active = well fitted curve in the direction sought with a large enough effect; inconclusive = small, poorly fitted or top-dose-only effect, or another doubt; inactive = no such curve, though single readings can be large; an effect the other way counts as inactive or inconclusive. Unless noted, % is set by controls: 0 for no effect and ±100 for the full control effect; potency is the fitted concentration of half-maximal effect.

SMILES	AMA1-RON2 inh	LmPK inhibitor	Sm TGR inh	Tb PYK inh	RE007 growth inh
CCN1CCN(C(c2ccc(C(F)(F)F)cc2)c2ccc3cccnc3c2O)CC1 (stereo not drawn)	-22.4%	5.8%	0.0%	6.1%	20.0%
COC(Cn1c2c(c3cc(C)ccc31)CCCC2NCc1ccccc1)OC (stereo not drawn)	-14.6%	-0.4%	3.98µM*	-0.3%	-3.7%
C[C@@H]1CCCCO[C@H](CN(C)C(=O)Nc2cccc3ccccc23)[C@@H](C)CN([C@H](C)CO)C(=O)c2cc(N(C)C)ccc2O1	-4.9%	/	/	11.2µM*	-38.5%
CSc1nc(-c2ccco2)nn1C(=O)c1ccccc1	15.1%	0.3%	15.8µM*	-9.3%	-2.4%
Cc1c(C(=O)NCc2cccc(Cl)c2)sc2nc3n(c(=O)c12)CCCC3	/	/	14.1µM*	-5.9%	/
CC(C)(C)c1cc(CN(CCO)CCO)cc(C(C)(C)C)c1O	-10.0%	-1.9%	?	-22.5%	-7.5%
COc1ccc(NC(=O)NC(C)c2c(-n3cccc3)sc3c2CCN(C)C3)c(OC)c1 (stereo not drawn)	/	/	-1.8%	-2.0%	/
Cc1ccc(C(=O)ONc2ccc(N=O)cc2)cc1	0.9%	10µM*	-6.5%	?	5.62µM*
O=C1/C(=C\c2cc(Br)cc(Br)c2O)SC(=S)N1Cc1ccccc1	9.5%	-11.0%	39.8µM*	-23.2%	-28.7%
CCC(N)CCc1c[nH]c2ccccc12 (stereo not drawn)	/	/	/	-9.1%[157 µM]	/
Cc1ccc(NC(=O)COC(=O)c2ccc(Cl)cc2)cc1S(=O)(=O)N(C)C	-2.8%	7.5%	0.8%	-4.0%	-6.7%
Cn1cnnc1SCC(=O)Nc1ccc(C#N)cc1	/	/	0.9%	2.2%	/
O=C1CC(N2CCN(S(=O)(=O)c3ccccc3F)CC2)C(=O)N1c1ccccc1F (stereo not drawn)	31.6µM*	/	/	2.5%	13.3%
COc1ccccc1N1C(=N)S/C(=C\c2ccc(-c3ccccc3C(=O)O)o2)C1=O	-16.4%	5.9%	20µM*	-21.4%	33.5%
Cc1ccc2nc(Cl)c(/C=C/C(=O)c3ccco3)cc2c1	-21.6%	-8.8%	?	-4.2%	6.5%
CCOC(=O)C(=CNc1ccc(-c2ccco2)c(Cl)c1)C(=O)OCC	5.5%	-5.7%	14.1µM*	-5.5%	-12.3%
Cc1nc2ncnn2c(C)c1C/C=C/c1ccccc1	4.6%	-7.1%	-4.3%	7.0%	20.1%
COc1ccccc1N1C(=O)C2C(c3ccccc3F)NN(C(=O)c3ccc(C)cc3)C2C1=O (stereo not drawn)	0.0%	-1.6%	17.8µM*	-8.9%	4.6%
Cc1ccccc1C(=O)Nc1nnc2n1CCS2	/	/	-1.5%	-0.9%	/
COc1ccc(CCNC(=O)C(=O)NCC(c2cccs2)S(=O)(=O)c2cccs2)cc1 (stereo not drawn)	/	/	28.2µM*	2.0%	/
COc1ccc(C(=O)n2nc(-c3ccco3)nc2N)cc1	3.1%	-1.1%	31.6µM*	-4.8%	-12.9%
COc1cc(C(=O)ON=C2C=C(C)C(=O)C(C)=C2)cc(OC)c1OC	-1.9%	1.1%	-4.2%	-5.3%	-2.3%
O=C(NCC1CCCO1)c1ccc(-c2cccc(C(F)(F)F)c2)o1 (stereo not drawn)	16.9%	1.6%	-32.8%	-1.8%	0.0%
COc1ccc(N2CCN(C(=O)c3nn(C)c4c3CS(=O)(=O)c3ccccc3-4)CC2)cc1	-9.6%	12.7%	4.1%	0.9%	10.7%
CC(C)CN1CCC(=O)N([C@H](CO)c2ccccc2)CC1	7.5%	-4.1%	-1.5%	-1.6%	5.3%
SMILES	AMA1-RON2 inh	LmPK inhibitor	Sm TGR inh	Tb PYK inh	RE007 growth inh
CC1=C(C#N)C(=O)N(C2CCS(=O)(=O)C2)C(=O)/C1=C\c1ccc(C)o1 (stereo not drawn)	/	4.8%	15.8µM*	/	/
NC(=O)c1ccsc1N	/	7.6%	6.31µM*	/	/
Cc1ccc(C)n1-c1ccc(C(=O)N2CCOCC2)cc1	11.4%	1.5%	8.91µM*	2.9%	-3.5%
COc1ccc(CCNC(=O)Cn2nnc(-c3cccc(C(F)(F)F)c3)n2)cc1OC	/	/	-4.9%	-0.6%	/
CCOc1ccc(-c2cc(OC(=O)c3ccccc3)c3c(C)oc(C)c3c(=O)c2)cc1	/	/	50.1µM*	-2.2%	/
COc1ccc(C[C@H]2CN3C(=NC[C@@H]3C(C)C)N2CCNC(=O)CCC2CCCCC2)cc1	-5.7%	-3.4%	-1.6%	1.7%	7.4%
CC(=O)c1cccc(NC(=O)CCCSc2nc(-c3ccco3)cc(C(F)(F)F)n2)c1	/	/	1.3%	12.8%	/
COc1ccc(C(c2nnnn2CCc2ccccc2)N2CCN(C3CCCC3)CC2)cc1 (stereo not drawn)	8.8%	-0.7%	-7.2%	0.3%	-8.4%
CC(=O)c1cccc(-n2c(=O)c3c4c(sc3n(Cc3ccccc3Cl)c2=O)CN(C(C)=O)CC4)c1	/	/	6.1%	-0.1%	/
COc1ccc(CCN)cc1O	-3.9%	/	/	-5.1%	-2.7%
O=C(NP(=O)(N1CCOCC1)N1CCOCC1)C1=C(N2CCOCC2)/C(=C\c2ccccc2)CC1	2.3%	1.3%	3.16µM*	-8.3%	-28.3%
CCOc1cc(/C=C/c2nc3cc(C)c(C)cc3s2)ccc1OCC(=O)N1CCOCC1	-6.6%	2.9%	3.1%	-3.3%	1.4%
NCCc1cc(O)c(O)cc1O	0.794µM*	/	/	?	5.8%[18.4 µM]
CCC(=O)C(Cc1ccccc1)(Cc1ccccc1)CC(C)N(C)C (stereo not drawn)	/	/	/	-5.4%[157 µM]	/
COc1ccc(NC(=O)c2cc(C)nc3ccccc23)cc1S(=O)(=O)N1CCOCC1	-13.0%	/	/	2.5%	-8.6%
CCOC(=O)c1ccccc1NC(=O)N1CCn2c(C)ccc2C1CC (stereo not drawn)	-0.8%	0.8%	7.08µM*	0.3%	-27.0%
CCN(CC)CCCN1C=C2C(=O)C(C)(OC(=O)C3CCCC3)C(=O)C(c3ccccc3)=C2C=C1CCCC(=O)OC (stereo not drawn)	-14.7%	-7.4%[11.5 µM]	?	-5.1%	-16.1%
COc1ccc2c(c1)NC(c1cc(Cl)cc(Cl)c1O)c1cccn1-2 (stereo not drawn)	?	-0.8%	-23.4%	-10.0%	21.4%
COc1ccc(C(C[N+](=O)[O-])c2c(-c3ccccc3)cc3ccccn23)cc1OC (stereo not drawn)	-9.5%	6.5%	7.94µM*	-5.6%	?
Clc1cc(Cl)c(OCC#CI)cc1Cl	/	/	/	3.7%	/
CCC1c2ccc(C)n2CCN1C(=O)Nc1cc(Cl)ccc1OC (stereo not drawn)	41.8%	2.1%	-32.5%	4.5%	-10.2%
CC(C)=CCc1c(O)ccc(C(=O)Cc2ccccc2)c1O	-1.7%	2.7%	6.2%	0.1%	35.5µM*
COc1ccc(-c2nc3ccccc3o2)cc1NC(=O)c1ccc(-c2cccc(Cl)c2C)o1	/	/	1.0%	-2.8%	/
Oc1ccc(NCc2ccccc2OCc2ccccc2Cl)cc1	/	/	35.5µM*	-4.8%	/
